# Results as given in PubChem BioAssay (EPA / NIEHS).
# Calls of active or inactive are those of the source. The calls were made as follows: active = hit-call score of the fitted dose curve at least 0.9, where 1 is the maximum; inactive = score below 0.9.
# Experiment: ATG_E_Box_CIS: Attagene CIS-FACTORIAL HepG2 Assay for human Enhancer Box (E-box) (AID 2282936)
# Conditions: HepG2 E-box cis-reporter transcription, actives raise or lower the signal
# Procedure, shortened: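 HepG2 cells transiently transfected with multiplexed cis-element reporter units sensing endogenous transcription factor activity; 24 h compound exposure. Reporter mRNA measured by RT-PCR, 6-FAM primer extension, HpaI digestion and capillary electrophoresis; bidirectional fit versus DMSO.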
SMILES,outcome,AC50
Nc1ccc(-c2ccc(N)c(N)c2)cc1N,inactive,
CCOP(O)OCC,inactive,
C#CC1(O)CCCCC1,inactive,
O=c1[nH]c(Cl)c(Cl)cc1Cl,inactive,
CCC(C)c1cc(C(C)(C)C)cc(-n2nc3ccccc3n2)c1O (stereo unspecified),inactive,
[CH3][Sn]([Cl])([Cl])[Cl],inactive,
Nc1c(Cl)c(Cl)c(Cl)c(Cl)c1Cl,inactive,
COC(=O)c1ccccc1S(=O)(=O)NC(=O)Nc1nc(C)cc(C)n1,inactive,
Nc1ccccc1C(=O)OCCc1ccccc1,inactive,
N#Cc1cccc(C#N)c1,inactive,
O=C(O)CCCc1ccc(N(CCCl)CCCl)cc1,inactive,
Nc1cc(Cl)cc(Cl)c1,inactive,
COc1ncc(F)c2nc(S(=O)(=O)Nc3c(F)cccc3F)nn12,inactive,
COC(C)(C)CCC[C@H](C)C/C=C/C(C)=C/C(=O)OC(C)C,inactive,
[CH3][Sn]([CH3])([Cl])[Cl],inactive,
BrCBr,inactive,
CCc1cccc(C)c1N(C(=O)CCl)[C@@H](C)COC,inactive,
O=P1(NCCCl)OCCCN1CCCl (stereo unspecified),inactive,
CC(Cc1ccc(C(C)(C)C)cc1)CN1C[C@@H](C)O[C@@H](C)C1 (stereo partly specified),inactive,
O=C(O)c1cc[c]([Hg][Cl])cc1,inactive,

SMILES,outcome,AC50
C[N+](C)(C)CC(=O)O,inactive,
O=S(=O)(c1ccccc1)c1ccccc1,inactive,
Clc1ccc(-c2ccccc2)cc1,inactive,
CN(C)C(=O)C(c1ccccc1)c1ccccc1,inactive,
C=CCc1ccc(OC(=O)Cc2ccccc2)c(OC)c1,inactive,
O=P(O)(Oc1ccccc1)Oc1ccccc1,inactive,
CC1CCCC1.[C-]#[O+].[C-]#[O+].[C-]#[O+].[Mn],,16.8 µM (active)
O=C(O)COc1ccccc1,inactive,
[Cl][Sb]([Cl])[Cl],inactive,
CCC(=O)c1ccc(Cl)cc1,inactive,
Cc1ccc(N(SC(F)(Cl)Cl)S(=O)(=O)N(C)C)cc1,inactive,
CC1(C)CC(=O)CC(C)(C)N1[O],inactive,
SCc1ccco1,inactive,
O=CNC(N1CCN(C(NC=O)C(Cl)(Cl)Cl)CC1)C(Cl)(Cl)Cl (stereo unspecified),inactive,
Oc1cc(Cl)ccc1Cl,inactive,
O=[N+]([O-])c1cc(C(F)(F)F)c(Cl)c([N+](=O)[O-])c1Cl,,5.43 µM (active)
C[C@]12CCC(=O)C(O)=C1CC[C@@H]1[C@@H]2CC[C@]2(C)C(=O)CC[C@@H]12,inactive,
CSc1nc(N=[N+]=[N-])nc(NC(C)C)n1,inactive,
O=[N+]([O-])O.O=[N+]([O-])O.[Cd],inactive,

# Experiment: ATG_M_61_CIS: Attagene CIS-FACTORIAL HepG2 Assay for M61 Transcription Factor (Internal Marker) (AID 2282937)
# Conditions: HepG2 Attagene CIS-FACTORIAL M61 internal marker reporter; actives raise or lower the signal
# Procedure, shortened: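 Background-control endpoint: HepG2 cells with cis-regulated reporter constructs, 24 h exposure, reporter mRNA detected via fluorescent primer extension and capillary electrophoresis; values from bidirectional fitting with DMSO baseline.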
row,SMILES,outcome
1,Nc1ccc(-c2ccc(N)c(N)c2)cc1N,inactive
2,C#CC1(O)CCCCC1,inactive
3,CCC(C)c1cc(C(C)(C)C)cc(-n2nc3ccccc3n2)c1O (stereo unspecified),inactive
4,Nc1c(Cl)c(Cl)c(Cl)c(Cl)c1Cl,inactive
5,COC(=O)c1ccccc1S(=O)(=O)NC(=O)Nc1nc(C)cc(C)n1,inactive
6,Nc1ccccc1C(=O)OCCc1ccccc1,inactive
7,N#Cc1cccc(C#N)c1,inactive
8,O=C(O)CCCc1ccc(N(CCCl)CCCl)cc1,inactive
9,Nc1cc(Cl)cc(Cl)c1,inactive
10,COc1ncc(F)c2nc(S(=O)(=O)Nc3c(F)cccc3F)nn12,inactive
11,[CH3][Sn]([CH3])([Cl])[Cl],inactive
12,BrCBr,inactive
13,O=P1(NCCCl)OCCCN1CCCl (stereo unspecified),inactive
14,CC(Cc1ccc(C(C)(C)C)cc1)CN1C[C@@H](C)O[C@@H](C)C1 (stereo partly specified),inactive
15,O=C(O)c1cc[c]([Hg][Cl])cc1,inactive
16,C[N+](C)(C)CC(=O)O,inactive
17,O=S(=O)(c1ccccc1)c1ccccc1,inactive

row,SMILES,outcome
1,Clc1ccc(-c2ccccc2)cc1,inactive
2,CN(C)C(=O)C(c1ccccc1)c1ccccc1,inactive
3,C=CCc1ccc(OC(=O)Cc2ccccc2)c(OC)c1,inactive
4,O=P(O)(Oc1ccccc1)Oc1ccccc1,inactive
5,CC1CCCC1.[C-]#[O+].[C-]#[O+].[C-]#[O+].[Mn],inactive
6,O=C(O)COc1ccccc1,inactive
7,[Cl][Sb]([Cl])[Cl],inactive
8,Cc1ccc(N(SC(F)(Cl)Cl)S(=O)(=O)N(C)C)cc1,inactive
9,CC1(C)CC(=O)CC(C)(C)N1[O],inactive
10,SCc1ccco1,inactive
11,O=CNC(N1CCN(C(NC=O)C(Cl)(Cl)Cl)CC1)C(Cl)(Cl)Cl (stereo unspecified),inactive
12,Oc1cc(Cl)ccc1Cl,inactive
13,O=[N+]([O-])c1cc(C(F)(F)F)c(Cl)c([N+](=O)[O-])c1Cl,inactive
14,C[C@]12CCC(=O)C(O)=C1CC[C@@H]1[C@@H]2CC[C@]2(C)C(=O)CC[C@@H]12,inactive
15,CSc1nc(N=[N+]=[N-])nc(NC(C)C)n1,inactive
16,O=[N+]([O-])O.O=[N+]([O-])O.[Cd],inactive

# Experiment: ATG_EGR_CIS: Attagene CIS-FACTORIAL HepG2 Assay for human Early Growth Response 1 (EGR1) (AID 2282938)
# Conditions: HepG2 Attagene CIS-FACTORIAL EGR reporter mRNA; actives raise or lower the signal
# Procedure, shortened: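 Endpoint derived by bidirectional fitting versus DMSO vehicle. Method: cis-promoter reporter units transfected into HepG2, 24 h dosing, RNA isolation, RT-PCR with 6-FAM primer extension and HpaI digestion, then capillary electrophoresis fluorescence detection.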
SMILES,outcome,AC50
Nc1ccc(-c2ccc(N)c(N)c2)cc1N,inactive,
CCOP(O)OCC,inactive,
C#CC1(O)CCCCC1,inactive,
O=c1[nH]c(Cl)c(Cl)cc1Cl,inactive,
CCC(C)c1cc(C(C)(C)C)cc(-n2nc3ccccc3n2)c1O (stereo unspecified),inactive,
[CH3][Sn]([Cl])([Cl])[Cl],inactive,
Nc1c(Cl)c(Cl)c(Cl)c(Cl)c1Cl,inactive,
COC(=O)c1ccccc1S(=O)(=O)NC(=O)Nc1nc(C)cc(C)n1,inactive,
Nc1ccccc1C(=O)OCCc1ccccc1,inactive,
N#Cc1cccc(C#N)c1,inactive,
O=C(O)CCCc1ccc(N(CCCl)CCCl)cc1,inactive,
Nc1cc(Cl)cc(Cl)c1,inactive,
COc1ncc(F)c2nc(S(=O)(=O)Nc3c(F)cccc3F)nn12,inactive,
COC(C)(C)CCC[C@H](C)C/C=C/C(C)=C/C(=O)OC(C)C,,82.3 µM (active)
[CH3][Sn]([CH3])([Cl])[Cl],inactive,
BrCBr,inactive,
CCc1cccc(C)c1N(C(=O)CCl)[C@@H](C)COC,,57.9 µM (active)
O=P1(NCCCl)OCCCN1CCCl (stereo unspecified),inactive,
CC(Cc1ccc(C(C)(C)C)cc1)CN1C[C@@H](C)O[C@@H](C)C1 (stereo partly specified),inactive,
O=C(O)c1cc[c]([Hg][Cl])cc1,inactive,

SMILES,outcome,AC50
C[N+](C)(C)CC(=O)O,inactive,
O=S(=O)(c1ccccc1)c1ccccc1,inactive,
Clc1ccc(-c2ccccc2)cc1,inactive,
CN(C)C(=O)C(c1ccccc1)c1ccccc1,inactive,
C=CCc1ccc(OC(=O)Cc2ccccc2)c(OC)c1,inactive,
O=P(O)(Oc1ccccc1)Oc1ccccc1,inactive,
CC1CCCC1.[C-]#[O+].[C-]#[O+].[C-]#[O+].[Mn],inactive,
O=C(O)COc1ccccc1,inactive,
[Cl][Sb]([Cl])[Cl],,140 µM (active)
CCC(=O)c1ccc(Cl)cc1,inactive,
Cc1ccc(N(SC(F)(Cl)Cl)S(=O)(=O)N(C)C)cc1,,11.1 µM (active)
CC1(C)CC(=O)CC(C)(C)N1[O],inactive,
SCc1ccco1,inactive,
O=CNC(N1CCN(C(NC=O)C(Cl)(Cl)Cl)CC1)C(Cl)(Cl)Cl (stereo unspecified),inactive,
Oc1cc(Cl)ccc1Cl,inactive,
O=[N+]([O-])c1cc(C(F)(F)F)c(Cl)c([N+](=O)[O-])c1Cl,,4.82 µM (active)
C[C@]12CCC(=O)C(O)=C1CC[C@@H]1[C@@H]2CC[C@]2(C)C(=O)CC[C@@H]12,inactive,
CSc1nc(N=[N+]=[N-])nc(NC(C)C)n1,inactive,
O=[N+]([O-])O.O=[N+]([O-])O.[Cd],,1 µM (active)
